IL-1B inflam inh – inhibitors of inflammasome signaling (IL-1 beta secretion) | THP-1 LPS/ATP IL-1B secretion, AlphaLISA, 16 h; stronger effect = lower value | activity change, % at 57.5 µM | 4.7% of 360,000 active | AID 743279; in the data active means activity change below about -50%; inconclusive means mostly about -30% to -49%
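Secreted IL-1B measured by AlphaLISA bead assay after 16 h compound exposure of THP-1 cells; compounds (final up to 57.5 uM) added 1 h before LPS (250 ng/mL) and ATP (1.25 mM) stimulation; lower signal means less secretion.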
HT1080NT lethal – kills 2HG-producing HT-1080-NT fibrosarcoma cells; Potency, µM (doses to about 46.1 µM), for the others: at the highest dose activity, negative = less viability, most hits filed as cytotoxic; HT-1080-NT fibrosarcoma viability, CellTiter-Glo ATP luminescence, 48 h; 1.6% of 360,000 active;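 further: NT is the 2HG producing partner of a matched IDH1 knockdown line; potency means the concentration at half of the fitted maximal effect; 0% = DMSO-treated cells and -100% = media-only wells without cells; nearly all actives have a fitted effect of over 55% in size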
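Luminescent CellTiter-Glo readout after 48 hours of compound exposure at 37 degrees C defined viability of HT-1080-NT cells. Activity was normalized to DMSO wells and cell-free media wells; concentration-response curves were fitted and assigned curve classes.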
ELG1 repair inh – ELG1-dependent DNA repair inhibition; Potency, µM (highest dose often 46.1 µM), without a hit: top-dose activity change, negative = inhibition, hits mostly inhibitors; HEK293T ELG1-luciferase reporter, luminescence, 16 h; DNA damage induced by 5-fluorouridine; 2.3% of 330,000 active; further: potency means the concentration at half of the fitted maximal effect; nearly all actives have a fitted effect of over 55% in size
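5-Fluorouridine DNA damage + compound/DMSO, 2,000 cells/well, 16 h, 37 °C/5% CO2. ONE-Glo, 30 min RT, luminescence. Readout = decrease in reporter signal.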
HT1080 IDH1KD tx – HT-1080 IDH1 knockdown cell toxicity (counter line); HT-1080 IDH1 knockdown viability, ATP luminescence, 48 h; Potency, µM (titrated, usually from 46.1 µM), for inactives: top-dose activity, negative = toxicity, hits mostly cytotoxic; 2% of 360,000 active; AID 686971;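 further: potency means the concentration at half of the fitted maximal effect; 0% = DMSO wells and -100% = cell-free medium wells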
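HT-1080-IDH1KD cells (IDH1 knocked down), 750/well in RPMI with 5% FBS, treated with compound 48 h at 37 degrees C. Viability by CellTiter-Glo luminescence, normalised to DMSO and no-cell wells; concentration-response curves classed.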
TDP1 cell noCPT – qHTS for Inhibitors of human tyrosyl-DNA phosphodiesterase 1 (TDP1): qHTS in cells in absence of CPT; DT40 Tdp1-/- hTDP1 cells, no CPT, ATP luminescence, 48 h; Potency, µM (doses to about 46.2 µM), without a hit: at the top dose activity change, negative = growth inhibition, hits mostly inhibitors; 15% of 420,000 active; AID 686978, 2013; further: potency means the concentration at half of the fitted maximal effect; nearly all actives have a fitted effect of over 55% in size
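Seeded 400 DT40-hTDP1 cells/well (vehicle DMSO, no 20 nM CPT); pinned compounds; ≥48 hr at 37 °C; CellTiter-Glo luminescence as viability measure.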
TDP1 cell CPT – DT40-hTDP1 cell growth loss with CPT. chicken DT40 Tdp1-/-;hTDP1 cells + 20 nM CPT, ATP luminescence, 48 h. AID 686979. Potency, µM (top dose mostly 46.2 µM), for the others: at the top dose activity change, negative = growth inhibition, hits mostly inhibitors. 12% of 420,000 active; further: potency means the concentration at half of the fitted maximal effect; nearly all actives have a fitted effect of over 55% in size
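Chicken DT40 Tdp1-/- cells complemented with human TDP1, 400 cells/well, exposed to compounds plus 20 nM camptothecin for at least 48 h at 37 C; viability read as ATP content by CellTiter-Glo luminescence.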
An asterisk follows results filed as active; u = inconclusive; x = no result shown. An excerpt weighted towards active compounds, which were near 19% of everything screened. Unless noted, the call rests on the fitted dose curve; in most records, active means well fitted curve in the direction sought with a large enough effect; inconclusive means small, poorly fitted or top-dose-only effect, or another doubt; inactive means no such curve, though single readings can be large; an effect the other way counts as inactive or inconclusive. Unless noted, on the % scale 0 is the no-effect control and ±100 the full control effect.

SMILES | IL-1B inflam inh | HT1080NT lethal | ELG1 repair inh | HT1080 IDH1KD tx | TDP1 cell noCPT | TDP1 cell CPT
Brc1ccc(Sc2cnc3ccccc3n2)cc1 | -12 | 17% | x | 6% | -22% | -11%
CCCn1ncc(C(=O)NC2CCCN(Cc3ccc(Cl)cc3)C2)c1C (stereo not given) | u | -1% | -8% | -3% | -26% | u
CN1C(=O)C2(c3ccccc31)N(c1cccc(F)c1)C(=O)CS2(=O)=O (stereo not given) | x | x | x | x | -2% | 1%
COc1cc(NC(=O)COC(=O)c2ccc(C)c(S(=O)(=O)N3CCCCC3)c2)c(C)cc1[N+](=O)[O-] | -5 | 4% | 8.2µM* | 12% | u | u
Cn1c(/C(C#N)=C/c2cccc(O)c2)nc2ccccc21 | -62* | -8% | u | -19% | u | 21µM*
CC(C)NC(=O)N1CC2(CCN(C(=O)c3ccncc3)CC2)C1 | x | x | x | x | -4% | 17%
CCOC(=O)Cn1nnc(-c2ccc(S(C)(=O)=O)cc2)n1 | -60* | 17% | 6% | 2% | -1% | 4%
CC(=O)Nc1sc2c(c1C(c1cccc(Cl)c1)N1CCN(CCO)CC1)CCCC2 (stereo not given) | -16 | -9% | 7% | -4% | 26µM* | 16µM*
OCCCN1CCN(CCOc2ccccc2-c2ccccc2)CC1 | -17 | -13% | -16% | -7% | u | 1%
Cc1cccc(N2CCN(C(=O)CCC(=O)NNc3nc4ccccc4c4nc(C)nn34)CC2C)c1 (stereo not given) | x | x | x | x | 23µM* | 18µM*
Cc1ccc(O)c(C(=O)c2cnn(C(=O)COc3ccc(Cl)cc3)c2)c1 | 9 | 7% | 16µM* | 15% | -27% | -28%
Cc1ccc(NS(=O)(=O)c2cc(C(=O)NCCSc3ccc(C)cc3)ccc2C)cc1 | -53* | u | u | u | u | u
CCC1(c2ccccc2)NC(=O)N(Cc2ccc(C(=O)OC)cc2)C1=O (stereo not given) | 14 | 10% | u | 15% | -24% | -3%
COc1ccccc1CNC(=O)c1sccc1C | 0 | 11% | 0% | 2% | -4% | 3%
Cc1ccc(NS(=O)(=O)c2ccc(C(=O)N3CCN(S(=O)(=O)c4ccccc4)CC3)cc2)cc1 | 3 | -1% | u | -12% | 7.3µM* | 12µM*
COc1ccc(NC(=O)Cn2c(=O)n(CCC(=O)NCc3ccccc3OC)c(=O)c3ccccc32)cc1Cl | x | x | x | x | u | -30%
COc1cc(NC(=O)c2ccc([N+](=O)[O-])o2)ccc1NC(=O)c1cccs1 | -90* | -15% | 14% | -19% | 3.7µM* | 2.3µM*
CC1CCN(c2oc(-c3cccs3)nc2S(=O)(=O)c2ccccc2)CC1 | x | x | x | x | 21µM* | u
CCOCCc1nn2c(=O)cc(COC(=O)c3ccc(NC(=O)c4cccs4)cc3)nc2s1 | x | x | x | x | u | -7%
O=C(CN1C(=O)C2C3C=CC(C3)C2C1=O)OCC(=O)c1ccc(Cl)cc1 (stereo not given) | -12 | 6% | 5% | 6% | 15% | -10%
COc1ccccc1N1C(=O)C2CC(C)=C(C)CC2C1=O (stereo not given) | 22 | 0% | 5% | -4% | -21% | -18%
Cc1ccc(C(=O)N2CCC(C(=O)c3c(C)cc(C)cc3C)CC2)cc1 | 7 | -2% | 16µM* | -11% | u | u
